HIV RNase H inh-1: blocks HIV-1 RNase H cleavage of RNA/DNA duplex; P04585; AID 565; RT-RNase H RNA/DNA duplex cleavage, fluorescence; inhibition, % at 10 µM; actives 1.9% (n = 65,000); in the data active = inhibition above about 50%
RmlC RmlD mix: inhibitors of RmlC and RmlD coupled enzymes; actives 0.39% (n = 110,000); inhibition, % at 5.5 µM; AID 1532; RmlC/RmlD coupled enzyme inhibition, 384-well mixture HTS; in the data active = inhibition above about 30%, passing the limit was not always enough; inconclusive = no clear call, values can overlap the other calls
HIV RNase H inh-2: confirmation of HIV-1 reverse transcriptase RNase H inhibitors; shares compounds with HIV RNase H inh-1; Recombinant RT RNase H, fluorescent RNA/DNA duplex cleavage; inhibition, % at 10 µM; actives 39% (n = 1,000); AID 651; in the data active = inhibition above about 48%; inconclusive = no clear call, values can overlap the other calls
* marks the source's active call; other numbers are inactive results; u = inconclusive; x = not tested or not shown. The sample as a whole holds a higher share of hits than the screen did.

SMILES	HIV RNase H inh-1	RmlC RmlD mix	HIV RNase H inh-2
Cc1ccc(N=c2ssnc2Cl)cc1	x	-35	x
O=C1OCCC1Sc1nc(-c2ccccc2)cs1 (centres undefined)	-27	5	x
Cc1cc(C)n2c(SC/C(O)=C(\C#N)c3nc4ccccc4[nH]3)nnc2n1	83*	0	u
O=C1CCCC(O)=C1C(C#Cc1ccccc1)C1=C(O)CCCC1=O	83*	-13	78*
O=C(CSc1nnc(C23CC4CC(CC(C4)C2)C3)o1)Nc1ccc(N2CCOCC2)c(Cl)c1	12	8	x
COC(=O)COc1ccc(Oc2nc(SC)nc(N(C)C)n2)nn1	-5	12	x
C=CCn1c(=N)c(C(=O)NCCCOC)cc2c(=O)n3cc(C)ccc3nc21	-2	x	x
CN(C)c1ccc(C(c2nnnn2CCOC(=O)Nc2ccc(Cl)cc2)N2CCOCC2)cc1 (centres undefined)	7	7	x
Oc1ccccc1NCC(O)Cn1ccc2ccccc21 (centres undefined)	78*	-14	29
CCc1c(C)sc(NC(=O)c2cc(C)on2)c1C#N	-3	-13	x
Cc1cc(NC(=O)CSc2nc3ccccc3c(=O)n2Cc2ccc(F)cc2)no1	68*	-5	22
CCOC(=O)c1c(C2COc3ccccc3O2)csc1NC(=O)c1ccco1 (centres undefined)	97*	-33	54*
Cc1ccc(-c2nn3c(C)nnc3s2)cc1NC(=O)c1ccc(-c2cccc(Cl)c2)o1	34	-5	x
CCC(=O)Nc1sc2c(c1C(=O)N(C)C)CCCCC2	x	-4	x
Cc1cc(-c2ccccc2)nc(N(C)NC(=O)c2ccc(Cl)cc2)c1S(C)(=O)=O	x	-7	x
CCCSc1nc2c(cnn2-c2ccc(Cl)cc2)c(=O)[nH]1	56*	-7	67*
CC1Oc2ccccc2N(Cc2ccccc2Cl)C1=O (centres undefined)	-26	5	x
Cc1cc(O)c(C(C)C)cc1N=C1CSC(=O)N1	67*	8	u
O=C(NCc1ccco1)c1cc2cc3ccc(Cl)cc3nc2o1	66*	11	58*
CCOC(=O)C1=C(C)NC(SCC(=O)OC)=C(C#N)C1c1ccc(C(=O)OC)cc1 (centres undefined)	80*	102	37
C=CCNc1nc(C2(C)CC3(CC(C)(C)OC3=O)C(=O)O2)cs1 (centres undefined)	57*	3	24
COc1cc(OC)cc(C(=O)Nc2ccc(-c3nc4ccccc4o3)cc2)c1	-3	-13	x
COc1ccc(C2CC(c3ccccc3)=NN2c2ccc(/C=N/NC(=O)c3ccncc3)cc2)cc1 (centres undefined)	x	8	x
Cn1c(=O)n(-c2cccc(Cl)c2)c(=O)n1C	-11	-16	x
Cc1ccccc1OCC(O)Cn1c(SC(C)C)nc2c1c(=O)[nH]c(=O)n2C (centres undefined)	67*	-9	-9
SMILES	HIV RNase H inh-1	RmlC RmlD mix	HIV RNase H inh-2
CCOC(=O)c1sc(=S)n(-c2ccc(Cl)cc2)c1C	x	5	x
Cc1ccc(OC2=NS(=O)(=O)c3ccccc32)cc1	x	-14	x
Cc1cc(CN2C(=O)c3ccccc3C2=O)cc(N2CCOCC2)c1	-34	-14	x
Cc1ccc(-c2cnc(N)n2C)cc1C	-7	-12	x
CCOC(=O)c1c(C)oc2c1c(C(c1ccncc1)N1CCOCC1)c(O)c1ccccc12 (centres undefined)	68*	9	6
CCOC(=O)c1cc(OC(=O)c2ccccc2)n(-c2ccccc2)n1	x	-32	x
CN(C)c1ccc(N=Cc2c(O)n(CCC3=CCCCC3)c(=O)[nH]c2=O)cc1	58*	-14	51*
CCCN(CC1CC1)c1nc(C)nc(Nc2c(Cl)cc(Cl)cc2Cl)c1Cl	x	7	x
O=c1c(-c2ccc3c(c2)OCCO3)coc2c(CN3CCOCC3)c(O)ccc12	-5	13	x
Cn1c(=O)c(=O)n(C)c2cc(S(=O)(=O)N3CCOCC3)ccc21	-22	0	x
CCCCCCC(=O)N(O)C1CC(=O)N(c2ccc(Br)cc2)C1=O (centres undefined)	24	-5	x
COc1ccc(-c2nnc(SCC(=O)c3cccs3)o2)cc1	0	-2	x
Cc1ccc(N2CCn3c2nc2c3c(=O)n(CCc3ccccc3)c(=O)n2C)cc1	64*	x	46
COc1ccccc1OCc1nnc(SCC(=O)NCc2ccco2)n1Cc1ccco1	66*	-15	20
O=C(NCc1cccs1)C1CCC(=O)N1C1CCCCC1 (centres undefined)	-36	-14	x
CC1(C(=O)NCc2ccccn2)C=CCN1C(=O)c1ccccc1 (centres undefined)	x	-36	x
Cc1cc(NC(=O)c2cc(C)on2)n(-c2ccccc2)n1	75*	x	50
Cc1sc2nc(SCC(=O)NCc3ccco3)n(-c3ccccc3)c(=O)c2c1C	27	-9	x
COCCNC(=O)C(C)OC(=O)c1cc2sccc2n1C (centres undefined)	x	7	x
CCOc1ccccc1NC(=O)c1nc[nH]c1C(=O)Nc1ccccc1OCC	84*	26	u

Screening results deposited in PubChem BioAssay by several laboratories.
